# Source: PubChem BioAssay
# Sampled rows, rich in hits. Any-hit rate of the full collection: about 3.2%.
# RGS12 GoLoco inh: qHTS Assay for Inhibitors of RGS12 GoLoco Motif Activity (Red Fluorophore) | Guanine nucleotide-binding protein G(i) subunit alpha-1 (Homo sapiens), P63096 | AID 880, 2007 | Gai1:RGS12 GoLoco peptide FP, rhodamine, 10 min | Potency, µM (titrated, usually from 61.6 µM), inactives show top-dose activity, negative = inhibition, actives largely listed as inhibitors | 230,000 compounds, 0.44% hits; active = well fitted inhibition curve with a large enough effect, not every such curve was filed as active; inactive = no such curve, though single readings can be large or run the other way; also: nearly all actives have a fitted effect of over 30% in size
# Tau fluor cs: Counterscreen qHTS for Inhibitors of Tau Fibril Formation, Fluorescence Polarization | tau K18 P301L Alexa594 fluorescence, heparin fibrillization | AID 1463, 2008 | 280,000 compounds, 0.93% hits | Potency, µM (series often up to 57.7 µM), without a hit: at the top dose activity change, negative = decrease; also: nearly all actives have a fitted effect of over 55% in size
#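 Human tau K18 P301L (15 uM unlabeled, 0.24 uM Alexa 594-labeled) in 100 mM sodium acetate pH 7 with 20 uM heparin, 6 hr at 37 C. ThT 30 uM added, 1 hr ambient; Alexa 594 FP and total fluorescence read at 555/632 nm.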
# TexasRed fluor: Total Fluorescence Counterscreen for Inhibitors of the Interaction of Thyroid Hormone Receptor and Steroid Receptor Coregulator 2; 280,000 compounds, 0.29% hits; TRb/SRC2 Texas Red total fluorescence interference; Potency, µM (titrated, usually from 106 µM), for the others: at the top dose fluorescence change, negative = quenching; active = well fitted curve in either direction with a large enough effect; inconclusive = small, poorly fitted or top-dose-only effect
#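 Human TRb ligand-binding domain at 0.6 uM with 20 nM Texas Red SRC2 peptide in Tris buffer containing 1 uM T3 and 5% DMSO, incubated with compound 5 h at ambient temperature. Total fluorescence (555/632 nm) calculated as parallel + 2 × perpendicular.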
# TRb SRC2 PPI: qHTS for Inhibitors of the Interaction of Thyroid Hormone Receptor and Steroid Receptor Coregulator 2; AID 1469, 2008; TRbeta-SRC2 peptide binding, fluorescence polarization; receptor liganded with 1 µM T3; Thyroid hormone receptor beta (Homo sapiens), P10828; 280,000 compounds, 0.065% hits; Potency, µM (titrated, usually from 106 µM), for the others: at the highest dose activity change, negative = inhibition, actives largely listed as inhibitors;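 also: plate controls were bound peptide for no effect and peptide without receptor for full effect; nearly all actives have a fitted effect of over 50% in size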
# Target sequence (P10828 whole entry, looked up): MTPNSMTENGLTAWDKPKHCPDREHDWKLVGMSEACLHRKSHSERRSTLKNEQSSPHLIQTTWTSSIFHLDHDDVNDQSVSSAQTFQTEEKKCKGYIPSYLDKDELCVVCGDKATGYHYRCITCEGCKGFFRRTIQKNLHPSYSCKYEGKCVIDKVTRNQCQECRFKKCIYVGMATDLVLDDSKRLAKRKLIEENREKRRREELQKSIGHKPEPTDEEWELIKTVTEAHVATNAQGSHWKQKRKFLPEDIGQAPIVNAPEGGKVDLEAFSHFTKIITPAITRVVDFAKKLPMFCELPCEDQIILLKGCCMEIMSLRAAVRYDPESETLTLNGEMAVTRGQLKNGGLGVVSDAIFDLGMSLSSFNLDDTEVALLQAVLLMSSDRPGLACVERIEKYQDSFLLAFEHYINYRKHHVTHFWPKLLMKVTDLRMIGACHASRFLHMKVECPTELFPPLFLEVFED
#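 Each compound concentration gave % activity, normalized to unbound and bound Texas Red SRC2 controls, from polarization read after 5 hr ambient incubation with T3-loaded human TRb LBD.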
# Tau ThT inhib: qHTS for Inhibitors of Tau Fibril Formation, Thioflavin T Binding; Potency, µM (titrated, usually from 57.4 µM), for the others: at the top dose activity, negative = inhibition, hits mostly inhibitors; recombinant tau K18 P301L, heparin-induced fibrillization, ThT fluorescence; 270,000 compounds, 2.1% hits; Microtubule-associated protein tau (Homo sapiens), P10636; AID 1460, 2008; also: nearly all actives have a fitted effect of over 55% in size
#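 Heparin-induced (20 uM) aggregation of recombinant human K18 P301L tau, 15 uM unlabeled with 0.24 uM labeled, pH 7 acetate buffer, 6 hr at 37 C with compound. Fibrils quantified by 30 uM ThT fluorescence after 1 hr ambient incubation.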
# Tau fibril FP: qHTS for Inhibitors of Tau Fibril Formation, Fluorescence Polarization | Potency, µM (series often up to 57.7 µM), without a hit: at the top dose activity, negative = inhibition, hits mostly inhibitors | AID 1468, 2008 | 280,000 compounds, 0.39% hits | K18 P301L tau heparin fibrillization, Alexa594 FP, 6 h | Microtubule-associated protein tau (Homo sapiens), P10636; also: nearly all actives have a fitted effect of over 55% in size
#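 Heparin (20 uM) drove fibril formation of recombinant tau K18 P301L, 15 uM unlabeled with 0.24 uM Alexa 594 label, for 6 hr at 37 C in 100 mM sodium acetate pH 7. Fluorescence polarization (555/632 nm) read 1 hr after 30 uM ThT.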
# Starred values were filed as active, the others as inactive; ? = inconclusive; . = no result given; [ ] = another dose, or the depositor's remark. Unless noted, calls follow the shape of the dose curve; as a rule, active = well fitted curve in the direction sought with a large enough effect; inconclusive = small, poorly fitted or top-dose-only effect, or another doubt; inactive = no such curve, though single readings can be large; an effect the other way counts as inactive or inconclusive. Unless noted, % is scaled to controls: 0 for no effect and ±100 for the full control effect; potency is read from the fitted curve at half-maximal effect.
SMILES,RGS12 GoLoco inh,Tau fluor cs,TexasRed fluor,TRb SRC2 PPI,Tau ThT inhib,Tau fibril FP
CC1(C)CC(=O)C=C(NC2=CC3OC(c4ccccc4)OCC3OC2=O)C1 (configuration not stated),-21%,-7%,0%,-10%,18µM*,?
COc1ccc(/C=C/C(=O)c2cc(O)ccc2O)cc1,-3%,14µM*[quencher],-5%,7%,14µM*,?
COc1cc(N=Nc2ccccc2C(=O)O)ccc1O,35%,-12%,0%,6%,7.1µM*,1%
Cc1c2ccccc2c(CSC(=N)N)c2ccccc12,5%[14.2 µM],-28%,-3%,-8%,13µM*,?
N=C1CCCN1c1ccccc1O,3%,-4%,2%,0%,-1%,1%
O=C(COc1ccccc1)OCc1csc(Nc2ccccc2)n1,-3%,?,-3%[53 µM],2%[53 µM],?,14%
Cn1cccc1/C=C(/C#N)C(N)=S,-1%,-5%,-2%,2%,?,3%
COc1cccc2cc(-c3ccnc(=S)[nH]3)oc12,26%,-19%,-2%,1%,28µM*,?
CCOCCCNC(=O)/C(C#N)=C/c1ccc(Cl)c([N+](=O)[O-])c1,-1%,-26%,0%,-3%,?,5%
COc1ccc(CNC(=O)C(=O)Nc2ccc(OC)cc2OC)cc1,.,-15%,-1%,0%,?,-10%
c1ccc2nc(-c3ccc4c(c3)OCO4)ccc2c1,6%,-7%,-1%,-2%,?,2%
Cc1ccc(OCCCn2c(-c3ccc(Cl)cc3)nc3ccccc3c2=O)c(C)c1,.,-3%,-2%,3%,-9%,-7%
COc1ccc(-c2ccc(-c3cc(=O)oc4cc(OC)c(OC)c(OC)c34)cc2)cc1OC,7%,-20%,7%,6%,-14%,10%
COc1ccc(-c2[nH]c3ccccc3c2SCCNC(=O)c2ccc(S(=O)(=O)N(C)C)cc2)cc1,.,4µM*[quencher],0%,-2%,-10%,3%
O=[N+]([O-])c1ccc(Nc2c3ccccc3nc3ccccc23)cc1,-7%,11µM*[quencher],-2%,2%,10µM*,?
CC[N+](CC)(CC)CCOc1cccc(OCC[N+](CC)(CC)CC)c1OCC[N+](CC)(CC)CC,10µM*,-6%,-1%,-4%,-2%,-8%
O=C(NCCn1cc(SCc2ccccc2Cl)c2ccccc21)c1cccs1,.,3.2µM*[quencher],-6%,11%,-26%,?
COc1ccc(N2CCN(c3ncnc4nc[nH]c34)CC2)cc1,-8%,-24%,-1%,-3%,18µM*,11%
CSc1cnc2c(=O)n(C)c(=O)[nH]c2n1,11%,3%,-1%,1%,3%,6%
CC(C)=CCc1c2c(c3occ(-c4ccc(O)c(O)c4)c(=O)c3c1O)C=CC(C)(C)O2,2%[14.2 µM],3.5µM*[quencher],0%,5%,?,25µM*
COc1cc(CC(=O)OCC(=O)Nc2cc([N+](=O)[O-])ccc2F)cc(OC)c1OC,-16%,-5%,1000µM*[quencher],-26%[53 µM],-1%,13%
CCOCCCNC(=O)C1CCC(CNS(=O)(=O)c2ccc(NC(C)=O)cc2)CC1 (configuration not stated),.,5%,-2%,-5%,3%,-2%
Fc1cc(F)c2nc(Nc3nc4cc5c(cc4s3)OCO5)sc2c1,7%,5µM*[quencher],35µM*[quencher],24%,?,4%
Cl[Si](Cl)(c1ccccc1)c1ccccc1,.,.,-1%[201 µM],0%[201 µM],.,.
Cc1ccc2nc3c(cc(C(=O)NCc4ccco4)c(=N)n3C(C)C)c(=O)n2c1,.,-3%,-2%,1%,-2%,-7%
